Screening data as filed in PubChem BioAssay.
Only some compounds are listed: those with a hit (about 3.6% of all), similar ones and a draw of the others.
Sfp PPTase inh: Sfp phosphopantetheinyl transferase inhibition. Biochemical Sfp PPTase activity, qHTS. Potency, µM, actives largely listed as inhibitors. 310,000 tested, 3.5% active;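 note: the enzyme is Sfp with the accession as filed and its product quenches rhodamine fluorescence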
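Buffer: 50 mM Hepes-Na pH 7.6, 10 mM MgCl2, 0.01% Nonidet P-40, 0.01% BSA. Enzyme 15 nM, pre-exposed to compound 15 min; substrates then added and fluorescence change tracked over 30 min.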
JMJD2E inh: JMJD2E (human) inhibition; B2RXH2; JMJD2E catalytic domain, FDH-coupled NADH fluorescence (FDH is formaldehyde dehydrogenase); Potency, µM (titrated, usually from 57.1 µM), most hits filed as inhibitors; 230,000 tested, 1.6% active; AID 2147; active = well fitted inhibition curve with a large enough effect, not every such curve was filed as active; inconclusive = small, poorly fitted or top-dose-only effect, or another doubt; inactive = no such curve, though single readings can be large or run the other way; note: nearly all actives have a fitted effect of over 50% in size
Epigenetic derep: epigenetic control regulation, reporter derepression; murine LDR cells, GFP reporter derepression, 30 h; Potency, µM (series often up to 53.9 µM), hits mostly activators; 280,000 tested, 0.2% active; note: nearly all actives have a fitted effect of over 60% in size
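GFP-positive cell count by laser-scanning cytometry (objects 20–120 um) after 30 h, 37 C compound exposure of murine LDR cells; reporter is CMV-GFP integrated at a silenced locus, inducible by HDAC or DNMT inhibitors.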
IMPase Li cell: IMPase inhibition in cells with lithium potentiation | AID 1457 | CHO-M1 cells, IP1 TR-FRET (IP-One), carbachol + lithium | Potency, µM (top dose mostly 59.4 µM), hits mostly inhibitors | 210,000 tested, 0.35% active;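 note: IP1 builds up when IMPase is blocked and the TR-FRET signal falls; nearly all actives have a fitted effect of over 50% in size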
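Test compounds were applied to CHO-M1 cells previously cultured for 16–30 h at 2000 per well. A small lithium amount accompanied them; after 30 min at 37C, IP1 was quantified by TR-FRET.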
KAT2A inh: inhibitors of human GCN5L2 histone acetyltransferase | Q92830 | GCN5L2 HAT assay, ThioGlo1 CoA-SH fluorescence | Potency, µM (top dose mostly 58.9 µM), hits mostly inhibitors | 390,000 tested, 0.21% active
Target sequence (Q92830 whole entry, looked up): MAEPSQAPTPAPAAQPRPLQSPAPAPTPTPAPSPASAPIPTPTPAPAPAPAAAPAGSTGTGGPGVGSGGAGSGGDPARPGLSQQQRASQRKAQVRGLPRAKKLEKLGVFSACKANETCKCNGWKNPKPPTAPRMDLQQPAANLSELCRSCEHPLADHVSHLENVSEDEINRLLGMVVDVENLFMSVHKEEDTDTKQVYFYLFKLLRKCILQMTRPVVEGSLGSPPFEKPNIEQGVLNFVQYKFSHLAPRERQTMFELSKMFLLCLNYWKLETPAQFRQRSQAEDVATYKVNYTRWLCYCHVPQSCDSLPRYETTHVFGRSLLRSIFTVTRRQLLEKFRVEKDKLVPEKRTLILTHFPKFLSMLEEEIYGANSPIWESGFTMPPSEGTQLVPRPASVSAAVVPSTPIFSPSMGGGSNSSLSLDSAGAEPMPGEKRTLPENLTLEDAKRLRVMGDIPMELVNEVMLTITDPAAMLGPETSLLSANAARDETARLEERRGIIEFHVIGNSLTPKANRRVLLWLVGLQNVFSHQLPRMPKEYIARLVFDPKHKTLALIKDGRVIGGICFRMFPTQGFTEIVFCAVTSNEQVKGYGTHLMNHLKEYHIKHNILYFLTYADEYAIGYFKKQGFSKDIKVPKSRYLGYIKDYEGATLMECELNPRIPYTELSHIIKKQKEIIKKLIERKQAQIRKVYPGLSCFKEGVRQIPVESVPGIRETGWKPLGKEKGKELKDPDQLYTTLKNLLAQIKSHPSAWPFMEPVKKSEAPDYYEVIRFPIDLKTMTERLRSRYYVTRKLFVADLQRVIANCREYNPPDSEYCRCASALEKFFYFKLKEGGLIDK
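Compounds, pin-transferred from DMSO stocks, meet 20nM GCN5L2 for 15 min before the reaction begins with H3(1-25) peptide (75uM) and acetyl-CoA (70uM). Thiol-reactive ThioGlo1 reports CoA release over 20 min at room temperature.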
NPSR antagonist: antagonists of human neuropeptide S receptor cAMP signaling; Q6W5P4; CHO-NPSR cells, cAMP TR-FRET, antagonist mode; Potency, µM (titrated, usually from 38.3 µM), actives largely listed as inhibitors; 220,000 tested, 1% active; AID 1461; note: nearly all actives have a fitted effect of over 50% in size
Large screens that a line does not name were inactive. Unless noted, calls come from the whole dose curve; as a rule, active = well fitted curve in the direction sought with a large enough effect; inconclusive = small, poorly fitted or top-dose-only effect, or another doubt; inactive = no such curve, though single readings can be large; an effect the other way counts as inactive or inconclusive.

CCCC[C@@H](C)[C@@H](OC(=O)C[C@@H](CC(=O)O)C(=O)O)[C@H](C[C@@H](C)C[C@H](O)CCCC[C@@H](O)C[C@H](O)[C@H](C)N)OC(=O)C[C@H](CC(=O)O)C(=O)O	none (no result: JMJD2E inh, NPSR antagonist)
O=c1c(C=NCCN2CCNCC2)c(O)n(C2CCCCC2)c(=O)n1C1CCCCC1	none
O=[N+]([O-])C(Br)(CO)CO	Sfp PPTase inh 8.9µM, KAT2A inh inconclusive (no result: JMJD2E inh, Epigenetic derep, IMPase Li cell, NPSR antagonist)
CC(C)Oc1ccc(Cc2c(O)[nH]c(=O)[nH]c2=O)cc1	none
Cc1ccc(N2C(=O)NC(=O)/C(=C\c3cnc(-c4ccccc4)nc3)C2=O)cc1	Sfp PPTase inh 56µM, JMJD2E inh 3.2µM
C=CC(=O)OCC	none (no result: Sfp PPTase inh, JMJD2E inh, Epigenetic derep, KAT2A inh, NPSR antagonist)
O=C1CCC[C@H]2[C@H]3CCCN4CCCC(=CN12)[C@@H]34	none (no result: KAT2A inh, NPSR antagonist)
O=[N+]([O-])c1cc(Cl)c(Cl)c(Cl)c1	none (no result: Sfp PPTase inh, JMJD2E inh, Epigenetic derep, KAT2A inh, NPSR antagonist)
N=C(N)c1c(O)n(C2CCCCC2)c(=O)n(C2CCCCC2)c1=O	NPSR antagonist 10µM
COc1ccc(CN2C(=O)NC(=O)/C(=C/c3ccc(OC)c(OC)c3OC)C2=O)cc1	Sfp PPTase inh 40µM, JMJD2E inh inconclusive (no result: IMPase Li cell)
Cc1ccc(N2C(=O)NC(=O)/C(=C/c3cnn(-c4ccc(C)cc4)c3)C2=O)cc1	none
O=C(O)c1cccc2c1NC(c1cccc([N+](=O)[O-])c1)C1CC(Sc3ccccc3[N+](=O)[O-])C(Cl)C21 (stereo unspecified)	Sfp PPTase inh 40µM, JMJD2E inh inconclusive, NPSR antagonist 10µM
N=C(N)n1cc(/C=N\N=C(N)N)cn1	none (no result: Sfp PPTase inh, JMJD2E inh, Epigenetic derep, KAT2A inh, NPSR antagonist)
COC[C@H]1OC(=O)c2coc3c2[C@@]1(C)C1=C(C3=O)[C@H]2CCC(=O)[C@@]2(C)C[C@H]1OC(C)=O	Sfp PPTase inh inconclusive, JMJD2E inh 11µM, Epigenetic derep inconclusive (no result: NPSR antagonist)
Cc1cccc(N)c1C	none (no result: Sfp PPTase inh, JMJD2E inh, Epigenetic derep, KAT2A inh, NPSR antagonist)
COc1ccc(C(C)=O)cc1Cc1c(O)[nH]c(=S)[nH]c1=O	Sfp PPTase inh 50µM, KAT2A inh inconclusive (no result: JMJD2E inh, Epigenetic derep, IMPase Li cell, NPSR antagonist)
c1cncc(CNc2cc(-c3ccc4c(c3)OCO4)ncn2)c1	Sfp PPTase inh inconclusive, JMJD2E inh inconclusive, Epigenetic derep inconclusive (no result: NPSR antagonist)
CC(C)(Cl)[N+](=O)[O-]	none (no result: Sfp PPTase inh, JMJD2E inh, Epigenetic derep, NPSR antagonist)
COc1ccc(C(C)=O)cc1CC(C(=O)c1ccc(F)cc1)N(C)C (stereo unspecified)	none
OC(c1ccc(Cl)cc1)(c1ccc(Cl)cc1)C(Cl)(Cl)Cl	none (no result: Sfp PPTase inh, JMJD2E inh, Epigenetic derep, KAT2A inh, NPSR antagonist)
C[C@]12CC[C@@H]3c4ccc(O)cc4C[C@@H](CCCCCCCCCS(=O)CCCC(F)(F)C(F)(F)F)[C@H]3[C@@H]1CC[C@@H]2O (stereo partly specified)	none (no result: Sfp PPTase inh, JMJD2E inh, Epigenetic derep, IMPase Li cell, NPSR antagonist)
O[C@H](CN1CC1)[C@@H](O)CN1CC1	none (no result: Sfp PPTase inh, JMJD2E inh, Epigenetic derep, KAT2A inh, NPSR antagonist)
COc1ccc(CN2C(=O)NC(=O)/C(=C/c3cc(OC)c(OC)c(OC)c3)C2=O)cc1	Sfp PPTase inh 79µM (no result: IMPase Li cell)
CCCCCCCCCC[N+](C)(C)CCCCCCCCCC	Sfp PPTase inh inconclusive (no result: JMJD2E inh, Epigenetic derep, IMPase Li cell, NPSR antagonist)
CCN(CC)C(=O)c1ccc2c(c1)C1C(Cl)C(Sc3ccccc3[N+](=O)[O-])CC1C(C(=O)O)N2 (stereo unspecified)	Sfp PPTase inh 45µM, JMJD2E inh inconclusive, KAT2A inh 13µM, NPSR antagonist inconclusive (no result: IMPase Li cell)
CSc1ncc(/C=C2/C(=O)NC(=O)N(c3ccc(C)cc3)C2=O)cn1	Sfp PPTase inh 45µM, JMJD2E inh inconclusive
Cc1cccc(-n2c(/C=C/c3c(C)[nH]c4ccccc34)nc3ccccc3c2=O)c1	Epigenetic derep 4µM (no result: Sfp PPTase inh, JMJD2E inh, IMPase Li cell, NPSR antagonist)
COc1ccc(C(C)=O)cc1CC(C(=O)c1ccc(C)c(C)c1)N(C)C (stereo unspecified)	none
CCCCN1C(=O)/C(=C\c2ccco2)C(=O)N(CCc2ccccc2)C1=O	Sfp PPTase inh inconclusive, KAT2A inh 40µM
CCc1ccc(N2C(=O)NC(=O)/C(=C\C=C\c3ccco3)C2=O)cc1	Sfp PPTase inh 50µM, Epigenetic derep inconclusive, NPSR antagonist 10µM (no result: IMPase Li cell)
Cn1cccc1/C=C1\C(=O)NC(=O)N(Cc2ccccc2)C1=O	none (no result: IMPase Li cell)
COP(=S)(OC)Oc1ccc([N+](=O)[O-])cc1	none (no result: NPSR antagonist)
